# Out of some 5,500 compounds screened, about 2,000 (36%) were called active. Another 18% or so got no clear call; they are omitted. The list shows a part of the results. A number with no mark means an inactive call. Cut-off read from the data, not from the text of the source: active = normalized growth mostly below about 0.91 (no sharp cut-off); inconclusive = no clear call, values can overlap the other calls; inactive = mostly above about 0.92.
# Experiment: chemical genetic growth profiling, strain panel (AID 1159580);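 note: tested at 20 µM; growth read once vehicle control cultures reached saturation at 30 °C; 1 = growth at the plate median or of vehicle wells; lower values mean less growth of the strain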
# Details: growth OD
# [1] = S. cerevisiae deletion strains, locus YDL101C, strain DUN1, active compounds read low
# [2] = S. cerevisiae deletion strains, locus YHR030C, strain SLT2, active compounds read low
# [3] = S. cerevisiae deletion strains, locus YHR079C, strain IRE1, active compounds read low
# [4] = S. cerevisiae deletion strains, locus YJL095W, strain BCK1, active compounds read low
# [5] = S. cerevisiae deletion strains, locus YJR066W, strain TOR1, active compounds read low
# [6] = S. cerevisiae deletion strains, locus YLR113W, strain HOG1, active compounds read low
# [7] = S. cerevisiae deletion strains, locus YNL183C, strain NPR1, active compounds read low
# [8] = S. cerevisiae deletion strains, locus YOR231W, strain MKK1, active compounds read low
# [9] = S. cerevisiae deletion strains, locus YPL256C, strain CLN2, active compounds read low
# [10] = S. cerevisiae deletion strains, locus YAL013W, strain DEP1, active compounds read low
# [11] = S. cerevisiae deletion strains, locus YBR229C, strain ROT2, active compounds read low
# [12] = S. cerevisiae deletion strains, locus YDR150W, strain NUM1, active compounds read low
# [13] = S. cerevisiae deletion strains, locus YEL061C, strain CIN8, active compounds read low
# [14] = S. cerevisiae deletion strains, locus YGR078C, strain PAC10, active compounds read low
# [15] = S. cerevisiae deletion strains, locus YHR087W, strain rtc3, active compounds read low
# [16] = S. cerevisiae deletion strains, locus YJR043C, strain POL32, active compounds read low
# [17] = S. cerevisiae deletion strains, locus YJR075W, strain HOC1, active compounds read low
# [18] = S. cerevisiae deletion strains, locus YKL190W, strain CNB1, active compounds read low
# [19] = S. cerevisiae deletion strains, locus YLR039C, strain RIC1, active compounds read low
# [20] = S. cerevisiae deletion strains, locus YLR058C, strain SHM2 (second series), active compounds read low
# [21] = S. cerevisiae deletion strains, locus YLR085C, strain ARP6, active compounds read low
# [22] = S. cerevisiae deletion strains, locus YLR262C, strain YPT6, active compounds read low
# [23] = S. cerevisiae deletion strains, locus YML094W, strain GIM5, active compounds read low
# [24] = S. cerevisiae deletion strains, locus YMR219W, strain ESC1, active compounds read low
# [25] = S. cerevisiae deletion strains, locus YMR263W, strain SAP30, active compounds read low
# [26] = S. cerevisiae deletion strains, locus YNL153C, strain GIM3, active compounds read low
# [27] = S. cerevisiae deletion strains, locus YNL298W, strain CLA4 (second series), active compounds read low
# [28] = S. cerevisiae deletion strains, locus YNL322C, strain KRE1, active compounds read low
# [29] = S. cerevisiae deletion strains, locus YNR030W, strain Alg12, active compounds read low
# [30] = S. cerevisiae deletion strains, locus YPL055C, strain LGE1, active compounds read low
# [31] = S. cerevisiae deletion strains, locus YPL241C, strain CIN2, active compounds read low
# [32] = S. cerevisiae deletion strains, locus YPR135W, strain CTF4, active compounds read low
smiles,measurement,setting,value
CCOC(=O)CCc1cc(N=Cc2cc(Br)ccc2O)c(O)c(N=Cc2cc(Br)ccc2O)c1,normalized growth,"S. cerevisiae deletion strains, locus YAR019C, strain CDC15, active compounds read low",0.963
same,normalized growth,"S. cerevisiae deletion strains, locus YBL105C, strain PKC1, active compounds read low",0.959
same,normalized growth,"S. cerevisiae deletion strains, locus YBR135W, strain CKS1, active compounds read low",0.968
same,normalized growth,"S. cerevisiae deletion strains, locus YBR136W, strain MEC1, active compounds read low",0.966
same,normalized growth,"S. cerevisiae deletion strains, locus YBR160W, strain CDC28, active compounds read low",0.959
same,normalized growth,"S. cerevisiae deletion strains, locus YDL017W, strain CDC7, active compounds read low",0.962
same,normalized growth,"S. cerevisiae deletion strains, locus YDL028C, strain MPS1, active compounds read low",0.968
same,normalized growth,[1],0.967
same,normalized growth,"S. cerevisiae deletion strains, locus YDL108W, strain KIN28, active compounds read low",0.959
same,normalized growth,"S. cerevisiae deletion strains, locus YDL132W, strain cdc53, active compounds read low",0.961
same,normalized growth,"S. cerevisiae deletion strains, locus YDL214C, strain PRR2, active compounds read low",0.834
same,normalized growth,"S. cerevisiae deletion strains, locus YDR052C, strain DBF4, active compounds read low",0.953
same,normalized growth,"S. cerevisiae deletion strains, locus YDR054C, strain cdc34, active compounds read low",0.951
same,normalized growth,"S. cerevisiae deletion strains, locus YDR226W, strain ADK1, active compounds read low",0.979
same,normalized growth,"S. cerevisiae deletion strains, locus YDR477W, strain SNF1, active compounds read low",0.805
same,normalized growth,"S. cerevisiae deletion strains, locus YER123W, strain YCK3, active compounds read low",0.66
same,normalized growth,"S. cerevisiae deletion strains, locus YER133W, strain GLC7, active compounds read low",0.788
same,normalized growth,"S. cerevisiae deletion strains, locus YFL009W, strain cdc4, active compounds read low",0.962
same,normalized growth,"S. cerevisiae deletion strains, locus YFL029C, strain CAK1, active compounds read low",0.955
same,normalized growth,"S. cerevisiae deletion strains, locus YFR003C, strain YPI1, active compounds read low",0.961
same,normalized growth,"S. cerevisiae deletion strains, locus YFR019W, strain FAB1, active compounds read low",0.877
same,normalized growth,"S. cerevisiae deletion strains, locus YFR028C, strain CDC14, active compounds read low",0.974
same,normalized growth,"S. cerevisiae deletion strains, locus YGR040W, strain KSS1, active compounds read low",0.824
same,normalized growth,"S. cerevisiae deletion strains, locus YGR052W, strain FMP48, active compounds read low",0.768
same,normalized growth,"S. cerevisiae deletion strains, locus YGR092W, strain DBF2, active compounds read low",0.371 (active)
same,normalized growth,[2],0.562 (active)
same,normalized growth,[3],0.622
same,normalized growth,"S. cerevisiae deletion strains, locus YHR082C, strain KSP1, active compounds read low",0.843
same,normalized growth,"S. cerevisiae deletion strains, locus YHR205W, strain SCH9, active compounds read low",0.87
same,normalized growth,"S. cerevisiae deletion strains, locus YIL147C, strain SLN1, active compounds read low",0.962
same,normalized growth,[4],0.643
same,normalized growth,"S. cerevisiae deletion strains, locus YJL128C, strain PBS2, active compounds read low",0.942
same,normalized growth,"S. cerevisiae deletion strains, locus YJL157C, strain FAR1, active compounds read low",0.773
same,normalized growth,"S. cerevisiae deletion strains, locus YJR016C, strain ILV3, active compounds read low",0.968
same,normalized growth,"S. cerevisiae deletion strains, locus YJR066W, strain TOR1 (second series), active compounds read low",0.764
same,normalized growth,[5],0.727
same,normalized growth,"S. cerevisiae deletion strains, locus YKL048C, strain ELM1, active compounds read low",0.873
same,normalized growth,"S. cerevisiae deletion strains, locus YKL067W, strain YNK1, active compounds read low",0.823
same,normalized growth,"S. cerevisiae deletion strains, locus YKL101W, strain HSL1, active compounds read low",0.833
same,normalized growth,"S. cerevisiae deletion strains, locus YKL193C, strain SDS22, active compounds read low",0.965
same,normalized growth,"S. cerevisiae deletion strains, locus YKL203C, strain TOR2, active compounds read low",0.786
same,normalized growth,[6],0.65 (active)
same,normalized growth,"S. cerevisiae deletion strains, locus YLR133W, strain CKI1, active compounds read low",0.804
same,normalized growth,"S. cerevisiae deletion strains, locus YLR403W, strain SFP1, active compounds read low",0.75
same,normalized growth,"S. cerevisiae deletion strains, locus YML070W, strain DAK1, active compounds read low",0.727
same,normalized growth,"S. cerevisiae deletion strains, locus YMR001C, strain CDC5, active compounds read low",0.961
same,normalized growth,"S. cerevisiae deletion strains, locus YMR205C, strain PFK2 (second series), active compounds read low",0.841
same,normalized growth,"S. cerevisiae deletion strains, locus YMR277W, strain FCP1, active compounds read low",0.971
same,normalized growth,"S. cerevisiae deletion strains, locus YNL006W, strain LST8, active compounds read low",0.976
same,normalized growth,"S. cerevisiae deletion strains, locus YNL020C, strain ARK1, active compounds read low",0.79
same,normalized growth,"S. cerevisiae deletion strains, locus YNL161W, strain CBK1, active compounds read low",0.959
same,normalized growth,[7],0.754
same,normalized growth,"S. cerevisiae deletion strains, locus YNL207W, strain RIO2, active compounds read low",0.957
same,normalized growth,"S. cerevisiae deletion strains, locus YNL222W, strain SSU72, active compounds read low",0.975
same,normalized growth,"S. cerevisiae deletion strains, locus YNL307C, strain MCK1 (second series), active compounds read low",0.76
same,normalized growth,"S. cerevisiae deletion strains, locus YOL078W, strain AVO1, active compounds read low",0.965
same,normalized growth,"S. cerevisiae deletion strains, locus YOL136C, strain PFK27, active compounds read low",0.679
same,normalized growth,"S. cerevisiae deletion strains, locus YOR061W, strain CKA2, active compounds read low",0.809
same,normalized growth,"S. cerevisiae deletion strains, locus YOR119C, strain RIO1, active compounds read low",0.84
same,normalized growth,[8],0.657
same,normalized growth,"S. cerevisiae deletion strains, locus YOR329C, strain SCD5, active compounds read low",0.961
same,normalized growth,"S. cerevisiae deletion strains, locus YPL031C, strain PHO85, active compounds read low",0.8
same,normalized growth,"S. cerevisiae deletion strains, locus YPL153C, strain RAD53, active compounds read low",0.784
same,normalized growth,"S. cerevisiae deletion strains, locus YPL204W, strain HRR25, active compounds read low",0.754
same,normalized growth,"S. cerevisiae deletion strains, locus YPL209C, strain IPL1, active compounds read low",0.964
same,normalized growth,[9],0.579 (active)
same,normalized growth,"S. cerevisiae deletion strains, locus YPR025C, strain CCL1, active compounds read low",0.954
same,normalized growth,"S. cerevisiae deletion strains, locus YPR106W, strain ISR1, active compounds read low",0.98
same,normalized growth,"S. cerevisiae deletion strains, locus YPR111W, strain DBF20, active compounds read low",0.958
same,normalized growth,"S. cerevisiae deletion strains, strain NNK1, active compounds read low",0.964
same,normalized growth,"S. cerevisiae deletion strains, strain TSCII, active compounds read low",0.96
CN(C)c1ccc(/C=N\NC(=O)CCc2ccc(O)cc2)c(Cl)c1,normalized growth,[10],1.01
same,normalized growth,[11],0.998
same,normalized growth,[1],1.05
same,normalized growth,"S. cerevisiae deletion strains, locus YDL134C, strain PPH21, active compounds read low",1.01
same,normalized growth,[12],1.01
same,normalized growth,[13],0.974
same,normalized growth,[14],1.02
same,normalized growth,[2],0.992
same,normalized growth,[15],0.995
same,normalized growth,[16],1.01
same,normalized growth,[17],1.01
same,normalized growth,[18],1.01
same,normalized growth,[19],0.951
same,normalized growth,[20],1.01
same,normalized growth,[21],0.999
same,normalized growth,[22],0.946
same,normalized growth,[23],0.974
same,normalized growth,[24],1.01
same,normalized growth,[25],1.02
same,normalized growth,"S. cerevisiae deletion strains, locus YMR307W, strain GAS1, active compounds read low",0.97
same,normalized growth,[26],1
same,normalized growth,[27],0.999
same,normalized growth,[28],1.01
same,normalized growth,[29],1.01
same,normalized growth,[30],0.985
same,normalized growth,[31],0.967
same,normalized growth,[32],1.01
CCOC(=O)CCc1cc(N=Cc2cc(Cl)cc(Cl)c2O)c(O)c(N=Cc2cc(Cl)cc(Cl)c2O)c1,normalized growth,[10],0.257 (active)
same,normalized growth,[11],0.225 (active)
same,normalized growth,[1],0.48 (active)
same,normalized growth,[12],0.328 (active)
same,normalized growth,[13],0.254 (active)
same,normalized growth,[14],0.14 (active)
same,normalized growth,[2],0.126 (active)
same,normalized growth,[15],0.0846 (active)
same,normalized growth,"S. cerevisiae deletion strains, locus YJL187C, strain SWE1, active compounds read low",0.204 (active)
same,normalized growth,[16],0.403 (active)
same,normalized growth,[17],0.245 (active)
same,normalized growth,[18],0.537 (active)
same,normalized growth,[19],0.164 (active)
same,normalized growth,[20],0.598 (active)
same,normalized growth,[21],0.14 (active)
same,normalized growth,[22],0.156 (active)
same,normalized growth,[23],0.243 (active)
same,normalized growth,[24],0.278 (active)
same,normalized growth,[25],0.354 (active)
same,normalized growth,[26],0.454 (active)
same,normalized growth,[27],0.411 (active)
same,normalized growth,[28],0.935 (active)
same,normalized growth,[29],0.63 (active)
same,normalized growth,[30],0.212 (active)
same,normalized growth,[31],0.476 (active)
same,normalized growth,[32],0.558 (active)
same,normalized growth,"S. cerevisiae strains, strain wild type, active compounds read low",0.555 (active)
C#CCN(C)C(C)Cc1ccccc1 (stereo not drawn),normalized growth,[2],1.01
same,normalized growth,[3],1.03
same,normalized growth,[4],1.02
same,normalized growth,[5],0.95
same,normalized growth,[6],0.994
same,normalized growth,[7],0.959
same,normalized growth,[8],1.02
same,normalized growth,[9],0.989
